What follows are sequences tested against SLC20A1 (assay: pooled miR-30 sensor sort-seq; sequence = guide strand). Settings: shRNA.
Also: reference of the scale not given here.

| Sequence | sensor-assay potency score (higher = more potent) |
| --- | --- |
| TTCTCGTTCAATTTTTCTCTTC | -0.376 |
| TAGAGTAGAAGCCATATTGGTG | -0.743 |
| TTGACTGAACTGGACAAGGTTC | -0.668 |
| TTCAATATCACCAACAGACAAC | -1 |
| TAACAGTCAATAAACTGCTTGC | 0.0584 |
| TAGCTCTTTGTACAGGCCGGAA | -1.38 |
| TTCACGGTGCTATCTATGCTGG | -1.16 |
| TAGGCAACTGCACTGCACCATT | -0.846 |

What follows are sequences tested against SLC22A17 in the same assay as above. Settings: shRNA.

| Sequence | sensor-assay potency score (higher = more potent) |
| --- | --- |
| TAACCCAGGAACAGGTAGCCGG | -1.09 |
| TATTGAAACAGAATGATAGAGC | -0.514 |
| TCCGGCAGCAGCATAATGCTGA | -0.933 |
| TAGACACCCAGGTCAACACCGG | -0.269 |
| ATTATAGTCCCAATCCTTGAGG | -1.04 |
| TGAAACAGAATGATAGAGCAAG | -0.0667 |
| TTCACTATCAGCCACCGTGCGG | -0.928 |
| AAGGTCAGCAGCACAATCCCGC | -0.694 |
| TGCTCCAGGATCACCTGCCAGC | -1.29 |
| TCACTATCAGCCACCGTGCGGA | -0.275 |
| TCTGTCTGCGGGGTAACCCAGG | -1.27 |

Each sequence was assayed against SLC22A1 in the same assay as above. Settings: shRNA.

| Sequence | sensor-assay potency score (higher = more potent) |
| --- | --- |
| ATGATTATGATGTTTAACCAGT | -1.09 |
| TTCGGTGACATCCTCTTCGAGG | 0.00261 |
| TACATGATCGCCACCGTTCTTC | -0.241 |
| TGATAGAGCACAGAGTCCGTGA | -0.157 |
| TGGTACATGATCGCCACCGTTC | -1.08 |
| TTTCGGTGACATCCTCTTCGAG | -1.03 |
| TATAGTTCAGCTCCTCCGCAGG | -0.994 |
| TATCTTTATTGCTTCAGTGTTT | -0.476 |
| TTTATTGCTTCAGTGTTTCTTT | 0.132 |
| TTCTGCAGAGGATAACTCCATC | -0.998 |
| TTTTGTGATAACAGCCACCGAG | -0.543 |
| TTTGTGATAACAGCCACCGAGG | -0.671 |

What follows are sequences tested against SLC22A7 in the same assay as above. Settings: shRNA.

| Sequence | sensor-assay potency score (higher = more potent) |
| --- | --- |
| ATGGCAAACATTACATAGCTGA | -0.95 |
| TGAAGCTGTCCTCACACACTGG | -0.999 |
| TACAACTCTGAAGTGAACAGGT | 0.517 |
| TTCTGAGTGGTCGTACTCCCAG | -1.56 |
| TAATAGGAGAAGTTCACTCCGA | 0.0839 |
| TTATTTACAGAATCCTCCCCAA | -0.0957 |
| TCGGAGGACACTAGCAGTCTAG | -0.985 |
| TAGGGTACAACTCTGAAGTGAA | 0.4 |
| TTACATAGCTGACGGAGGCTGC | -0.245 |

— the OligoGym collection
